Screens deposited in PubChem by National Center for Advancing Translational Sciences (NCATS).
Hits are enriched below; roughly 19% of the tested compounds scored in any of these assays.
Giardia kill: Small Molecules that selectively kill Giardia lamblia: qHTS. Giardia lamblia trophozoite viability. activity change, % at 7.66 µM, hits read low. hit rate 0.15% among 340,000; in the data active = activity change below about -80%; inconclusive = between about -30% and that limit;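 note: parasites exposed to compound for two days anaerobically before the ATP read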
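Luminescence from cellular ATP indicates surviving trophozoites (100 cells/well) following 48 hrs anaerobic compound treatment at 37 deg C; signal develops 15-30 min at room temperature.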
IL-1B inflam inh: qHTS for Inhibitors of Inflammasome Signaling: IL-1-beta AlphaLISA Primary Screen; THP-1 LPS/ATP IL-1B secretion, AlphaLISA, 16 h; active compounds read low; activity change, % at 57.5 µM; hit rate 4.7% among 360,000; in the data active = activity change below about -50%; inconclusive = mostly about -30% to -49%
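THP-1 cells pretreated 1 hr with compounds (up to 57.5 uM final), then stimulated with LPS (250 ng/mL final) plus ATP (1.25 mM final); secreted IL-1B measured by AlphaLISA after 16 hr, decreased signal indicating inhibition.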
ELG1 DNA repair: qHTS screen for small molecules that inhibit ELG1-dependent DNA repair in human embryonic kidney (HEK293T) cells expressing luciferase-tagged ELG1; HEK293T ELG1-luciferase reporter, luminescence, 16 h; DNA damage induced by 5-fluorouridine; Potency, µM (series often up to 46.1 µM), inactives show top-dose activity change, negative = inhibition, usual class: inhibitors; hit rate 2.3% among 330,000; AID 504467, 2011; note: potency is the fitted concentration of half-maximal effect; nearly all actives have a fitted effect of over 55% in size
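In this reporter screen, reduction of luminescence relative to DMSO vehicle indicated activity. Compounds and 5-fluorouridine were added together to 2,000 cells per well, incubated for 16 hr at 37 °C, then developed with ONE-Glo.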
DT40 TDP1 CPT: qHTS for Inhibitors of human tyrosyl-DNA phosphodiesterase 1 (TDP1): qHTS in cells in presence of CPT. chicken DT40 Tdp1-/-;hTDP1 cells + 20 nM CPT, ATP luminescence, 48 h. Potency, µM (highest dose often 46.2 µM), without a hit: at the highest dose activity change, negative = growth inhibition, hits mostly inhibitors. AID 686979, 2013. hit rate 12% among 420,000; note: potency is the fitted concentration of half-maximal effect; nearly all actives have a fitted effect of over 55% in size
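Chicken DT40 Tdp1-/- cells stably complemented with human TDP1 were seeded at 400 cells/well in medium containing 20 nM camptothecin, exposed to pin-transferred compounds, and grown at 37 °C for at least 48 hr. Viability was read as ATP luminescence.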
TDP1 inh: qHTS Assay for Inhibitors of Tyrosyl-DNA Phosphodiesterase (TDP1); Potency, µM (titrated, usually from 130 µM), for inactives: top-dose activity change, negative = inhibition, usual class: inhibitors; hit rate 0.28% among 350,000; recombinant TDP1, AlphaScreen DNA substrate cleavage; note: potency is the fitted concentration of half-maximal effect; nearly all actives have a fitted effect of over 40% in size
Target sequence (Q9NUW8 whole entry, looked up): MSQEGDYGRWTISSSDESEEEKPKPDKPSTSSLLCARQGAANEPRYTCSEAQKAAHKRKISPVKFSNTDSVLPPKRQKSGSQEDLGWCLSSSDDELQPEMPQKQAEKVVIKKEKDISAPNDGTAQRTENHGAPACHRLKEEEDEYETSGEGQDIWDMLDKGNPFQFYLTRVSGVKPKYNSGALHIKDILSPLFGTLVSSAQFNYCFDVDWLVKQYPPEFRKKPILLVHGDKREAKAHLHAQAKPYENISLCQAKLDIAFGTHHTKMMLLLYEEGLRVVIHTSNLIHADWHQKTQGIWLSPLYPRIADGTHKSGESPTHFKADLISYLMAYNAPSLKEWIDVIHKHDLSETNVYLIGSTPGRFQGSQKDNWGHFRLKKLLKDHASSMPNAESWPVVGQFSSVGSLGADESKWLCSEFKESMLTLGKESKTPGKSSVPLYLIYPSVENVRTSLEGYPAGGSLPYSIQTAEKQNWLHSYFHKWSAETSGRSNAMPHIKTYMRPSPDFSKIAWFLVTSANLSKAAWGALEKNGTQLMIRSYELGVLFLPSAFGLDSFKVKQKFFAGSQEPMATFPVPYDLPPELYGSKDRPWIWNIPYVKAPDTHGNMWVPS
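AlphaScreen read-out: signal falls as enzyme removes the 3' tyrosine-FITC from a 5'-biotinylated DNA oligo (15 nM, 5 min, RT). Enzyme was E. coli-made recombinant Tdp1 at 1 nM, exposed to compound for 15 min beforehand; beads 10 ug/ml, 10 min.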
DT40 TDP1 no CPT: qHTS for Inhibitors of human tyrosyl-DNA phosphodiesterase 1 (TDP1): qHTS in cells in absence of CPT. Potency, µM (highest dose often 46.2 µM), inactives show at the top dose activity change, negative = growth inhibition, usual class: inhibitors. hit rate 15% among 420,000. DT40 Tdp1-/- hTDP1 cells, no CPT, ATP luminescence, 48 h; note: potency is the fitted concentration of half-maximal effect; nearly all actives have a fitted effect of over 55% in size
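Luminescent ATP content (CellTiter-Glo) served as the growth readout. Knockout chicken DT40 cells expressing human TDP1 were exposed to compounds without camptothecin for a minimum 48 hr at 37 °C.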
* hit, by the source's call; u = inconclusive; x = no result shown; [ ] = another dose, or the depositor's remark. Unless noted, calls come from the whole dose curve; as a rule, active = well fitted curve in the direction sought with a large enough effect; inconclusive = small, poorly fitted or top-dose-only effect, or another doubt; inactive = no such curve, though single readings can be large; an effect the other way counts as inactive or inconclusive. % is set by controls: 0 for no effect and ±100 for the full control effect.

SMILES	Giardia kill	IL-1B inflam inh	ELG1 DNA repair	DT40 TDP1 CPT	TDP1 inh	DT40 TDP1 no CPT
COc1ccccc1/C=C(\C#N)c1nc(-c2cc3ccccc3oc2=O)cs1	x	x	x	-15%	2%[12.3 µM]	-18%
CCNC(=O)c1cnc2sc(N3CCC(C)CC3)nn2c1=O	x	x	x	-23%	5%	-8%
O=c1c(-c2ccc(F)cc2)nc2cnc(Nc3ccccc3)nc2n1Cc1cccs1	x	x	x	-17%	x	u
COc1ccc(-c2ccc3c(c2)S(=O)(=O)c2cccc(C(=O)N4CCN(c5ccc(Cl)cn5)CC4)c2C3=O)cc1OC	5	61	u	-5%	4%	u
CNC(=S)NNC(=O)CCn1nc(C)c(Br)c1C	-6	0	x	u	5%	u
CCOC(=O)c1[nH]c2ccc(Br)cc2c1NC(=O)CCN1CCC(C)CC1	-4	-15	4%	u	8%	18µM*
Cc1ccc(N(CN2CCCC2=O)C(=O)c2ccccc2)cc1	-2	30	2%	13µM*	5%	13µM*
Cc1cccc2c1N(Cc1ccccc1OCCC(C)C)C(=O)C2=O	x	x	x	15µM*	13%	12µM*
CN(C)CCCN(C(=O)c1ccc(C(=O)c2ccccc2)cc1)c1nc2cc3c(cc2s1)OCO3	17	-68*	-1%	16µM*	11%	23µM*
COCCn1c(=O)c(-c2cccs2)nc2cnc(Oc3cccc(Cl)c3)nc21	x	x	x	-14%	x	u
CCCCNC(=O)CSc1nc2cc3c(cc2c(=O)n1CCCC(=O)NCc1ccc2c(c1)OCO2)OCO3	x	x	x	-2%	-1%	0%
O=C(Nc1ccccc1)c1nc(S(=O)(=O)Cc2ccccc2F)ncc1Cl	x	x	x	1.1µM*	x	1.1µM*
CC(C)c1cc(C(=O)NNC(=S)NCc2ccco2)c(O)c(C(C)C)c1	-4	-54*	18µM*	u	-3%	u
CCC(C)c1ccccc1N1CC(C(=O)NCCC2=CCCCC2)CC1=O (stereo not drawn)	-11	-3	-17%	18µM*	0%	16µM*
O=C(CCN1CCCCCC1)c1ccccc1	5	-3	16%	3.3µM*	1%	3.7µM*
COc1cc2c(cc1OC)CN(c1ccc([N+](=O)[O-])cc1Cl)CC2	50	-88*	-24%	23µM*	1%	12µM*
Cc1ccc(C(=O)OCC(=O)Nc2ccc(C)c(S(=O)(=O)N3CCCCC3)c2)o1	x	-10	x	-29%	x	u
COc1ccc(/C=C/C(=O)c2ccncc2)c2ccccc12	-9	-29	4%	23µM*	5%	16µM*
CCCCc1ccc(NC(=O)c2ccc(NS(C)(=O)=O)cc2)cc1	0	-6	-3%	u	-1%	u
COc1cc(/C=N/n2cnc3scc(-c4cccs4)c3c2=O)cc(OC)c1OC	12	36	u	4.6µM*	4%	2.9µM*
Cc1cc(Br)cc2c1N(Cc1ccccc1OC(C)C)C(=O)C2=O	x	x	x	21µM*	13%	4.1µM*
Cc1ccc(C)c(CS(=O)(=O)c2cn(CC(=O)N(C(C)C)C(C)C)c3ccccc23)c1	x	x	x	15µM*	0%	12µM*
CNc1nc(-c2ccccc2)[n+](-c2ccc(C)cc2)s1	3	-79*	-7%	3.3µM*	-3%	5.2µM*
COc1ccc(-c2c(-c3ccsc3)oc(=O)c3cc(OC)c(OC)cc23)cc1	2	40	u	u	0%	u
CCOc1ccc(NC(=S)N(Cc2ccc(N(C)C)cc2)Cc2ccco2)cc1	-23	-19	u	u	10%	16µM*
SMILES	Giardia kill	IL-1B inflam inh	ELG1 DNA repair	DT40 TDP1 CPT	TDP1 inh	DT40 TDP1 no CPT
Cc1ccc(Sc2nc(C)c([N+](=O)[O-])c(C)c2C#N)cc1	0	x	2%	u	x	u
O=C(NCc1cccc(C(F)(F)F)c1)C1CC2Cn3c(nc4ccccc43)C2N1Cc1ccccc1 (stereo not drawn)	-29	-9	x	-90%	x	13µM*
O=C(c1cc2cc(Cl)ccc2[nH]1)N1CCN(C(=O)c2ccco2)CC1	-12	-14	17%	u	1%	u
CCOCCc1nnc(NC(=O)C(=O)c2cc(C)n(-c3ccc(C)cc3C)c2C)s1	x	x	x	u	6%	u
CCCCOc1ccccc1-c1ccccc1CN1[C@@H](C(C)C)COCCS1(=O)=O	1	16	-4%	16µM*	-10%[56.1 µM]	18µM*
c1ccc(Nc2nc3ccccc3n3cnnc23)cc1	13	34	9%	-26%	0%	-25%
CCCCCSc1nc2sc3c(c2c(=O)n1-c1ccc(OC)cc1)CCN(C(C)=O)C3	x	x	x	u	9%	26µM*
COc1cc(NC(=O)NCCn2nnc3cc(S(=O)(=O)N(C)C)ccc32)cc(OC)c1OC	x	x	x	-15%	-4%	3%
CCOC(=O)C1=C(C)N=c2sc(=Cc3ccc(OCC(=O)O)cc3)c(=O)n2C1c1ccc(SC)cc1 (stereo not drawn)	x	-21	x	-11%	x	-18%
CN1CCC(N(C)C(=S)NC(=O)c2cc(-c3cccc(Br)c3)nc3ccccc23)CC1	-9	25	-3%	u	0%	18µM*
CCCCC(=O)N1CCN(c2nc(-c3ccc(F)cc3)cs2)CC1	5	-17	-13%	u	x	u
CN1CCN(C(=S)c2cn(Cc3ccc(F)cc3)c3ccccc23)CC1	u	-9	-1%	u	3%	u
O=C(Nc1ccc2nc(SCC(=O)N3CCCc4ccccc43)sc2c1)c1cccc(Cl)c1	x	x	x	13µM*	-2%	6.5µM*
CCOc1ccc2nc(Cl)c(C3CC(c4ccccc4)=NN3C(=O)CCC(=O)O)cc2c1 (stereo not drawn)	x	x	x	3%	2%	-15%
CCOC(=O)CN1C(=O)c2cccnc2Oc2ccccc21	x	x	x	9%	0%	-21%
